A short description of assay [1]: Her2 expression decrease, cell viability multiplex – SKBR3 breast tumor cells, AlphaScreen, ATP viability, primary screen (AID 461;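 active means Her2 level under about 52% in both replicate screens, with viability over 70% of control, limit read from the data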;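 on Her2 level: lower value means less Her2 protein in the cells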;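 on viability: percent of carrier control wells set as 100% viability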). As to conditions: SKBR3 Her2 protein level, 18-24 h, measured here: SKBR3 viability, ATP luminescence, at 10 µM. On the technique in general: Alpha assays give light when donor and acceptor beads are brought close together.
Assay [2] deals with Receptor tyrosine-protein kinase erbB-2 (Homo sapiens) (UniProt P04626). The description is as above. Conditions: 18-24 h, at 10 µM, stronger effect = lower value.
Assay [3] in a line: reduced viability of SK-BR-3 breast cancer cells – cell-based, 24 h, human, pilot screen (AID 572).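 Further: compound exposure lasted between 18 and 24 h rather than exactly 24 h; 100% = carrier-treated control wells.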 Conditions: SK-BR-3 viability, CellTiter-Glo luminescence, at 10 µM, stronger effect = lower value. In general terms: Cellular ATP, detected with luciferase, serves as a proxy for viable cell number.
The nature of assay [4]: HUVEC growth inhibition – cell-based, human, primary screen (AID 575;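 active means viability at or below 30% in both replicate assays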;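 further: 100% = median of untreated cell wells with 0.1% DMSO on each plate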). Conditions: HUVEC proliferation, CellTiter-Glo luminescence, 72 h; at 10 µM; stronger effect = lower value.
A short description of assay [5]: H69AR cell proliferation blockers – human, duplicate replicates, primary screen (AID 580;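 active means viability at or under a set limit in both replicates, limit being median viability minus 3 SD, cut at about 48% in these data, passing the limit was not always enough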;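 further: 100% = mean luminescence of untreated wells and 0% = no signal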). As to conditions: H69AR lung tumor cells viability, ATP luminescence, 72 h; at 10 µM; stronger effect = lower value.
A short description of assay [6]: MRP1 drug-resistance reversers in H69AR cells – cell-based, doxorubicin co-treatment, pilot screen (AID 601;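 active means viability loss from added drug above about 55%, and viability with drug at most 40%, in both replicates, limit read from the data, passing the limit was not always enough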). As to conditions: CellTiter-Glo, 72 h, at 10 µM; for differential viability (reversal): stronger effect = higher value.
Assay [7] can be described thus: yeast transport mutant growth inhibition pilot in 384-well plates, post-Golgi transport modulator project (AID 636; in the data active means inhibition above about 31%). As to conditions: absorbance 615 nm, about 18 h, stronger effect = higher value.
The nature of assay [8]: growth suppression of yeast trafficking mutant, preliminary HTS, modulators of trafficking downstream of Golgi apparatus project, 1536-format plate, OD 615 nm (AID 637; in the data active means inhibition above about 30%). Conditions: yeast transport mutant growth, absorbance 615 nm, 18 h; stronger effect = higher value.
Assay [9] is described as follows: S. cerevisiae growth inhibition in permissive medium (OD615), pilot counter-assay for S. cerevisiae lifespan shortening project, permissive growth control (AID 705;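 active means growth inhibition above 25% in both replicates, a cutoff set 3 SD above the mean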). Conditions: OD615, 24 h, at 10 µM, stronger effect = higher value.
A short description of assay [10]: S. cerevisiae growth inhibition in restrictive medium, OD615, pilot screen, restrictive growth control, yeast lifespan reduction project (AID 706;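 active means growth inhibition above a set limit, 3 SD over mean compound inhibition, in both replicates, cut at about 43% in these data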;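 further: modified DeaD lifespan yeast strain shifted to restrictive glucose medium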). Conditions: OD615, 48 h, at 10 µM, stronger effect = higher value.
Assay [11] is described as follows: doxorubicin toxicity protection in MRP-1 cells – H69AR cells, CellTiter-Glo, duplicate, MRP-1 activator project, pilot screen (AID 807;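 active means viability increase at or above a cutoff of the median across tested compounds plus 3 SD, cut at about 8.5% in these data, passing the limit was not always enough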;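 further: compound pretreatment 18-22 h then 72 h combined with doxorubicin; 0% = doxorubicin alone and 100% = vehicle without doxorubicin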). Conditions: H69AR viability with doxorubicin, CellTiter-Glo luminescence; at 10 µM; stronger effect = higher value.
Assay [12] is described as follows: viability of HCT116 without oncogenic beta-catenin – human colon tumor cells, pilot screen (AID 823;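 active means cell viability at or below a set limit in both duplicate runs, the limit being the all-compound median minus 4 SD, cut at about 23% in these data, passing the limit was not always enough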;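 further: 0% = wells killed by 20 µM Hyamine and 100% = untreated DMSO cell wells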). Conditions: HCT116 beta-catenin knockout viability, CellTiter-Glo, 60 h; at 10 µM; stronger effect = lower value.
Assay [13] can be described thus: viability of PTEN-null HCT116 cells – cell-based, HCT116 clonal line, CellTiter-Glo, pilot screen (AID 824;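 active means viability at or below 27.92% in each of two runs, the all-compound median minus 4 SD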;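 further: 0% = 20 µM Hyamine control and 100% = vehicle cell control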). Conditions: HCT116 PTEN-deleted viability, 60 h, at 10 µM, stronger effect = lower value.
Assay [14] can be described thus: RAM pathway blockade in budding yeast – dse1pr::URA3 reporter, 5-FOA selection, pilot screen (AID 869;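 active means inhibition over a set limit, the all-compound mean plus 3 SD, in both replicate runs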;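 further: 0% = DMSO wells with no growth and 100% = 10 µM 1-NA-PP1 with full growth; RAM network block rescues cells from 5-FOA so hits raise OD615 growth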). As to conditions: S. cerevisiae dse1pr::URA3 5-FOA growth, OD615, 2 d; at 10 µM; stronger effect = higher value; strain carries analog-sensitive mutant Cbk1 kinase.
The mark [15] stands for this setting: H69AR cells + 2 uM doxorubicin, measured here: viability with 2 uM doxorubicin, stronger effect = lower value.
Where [16] appears, read: H69AR cells, compound alone cytotoxicity.

Results filed as inconclusive are left out. The source made the active and inactive calls.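 How the source made its calls, unless noted: active means viability at or below 10% of carrier control in both of two separate runs; inconclusive means viability at or below 10% in only one of the two runs; inactive means the rest.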

What is called viability is a read-out of living cells in per cent, often relative to untreated cells. What is called inhibition is the change of the read-out against control, counted positive when it falls.

Receptor tyrosine-protein kinase erbB-2 (Homo sapiens), sequence (P04626 whole entry, looked up): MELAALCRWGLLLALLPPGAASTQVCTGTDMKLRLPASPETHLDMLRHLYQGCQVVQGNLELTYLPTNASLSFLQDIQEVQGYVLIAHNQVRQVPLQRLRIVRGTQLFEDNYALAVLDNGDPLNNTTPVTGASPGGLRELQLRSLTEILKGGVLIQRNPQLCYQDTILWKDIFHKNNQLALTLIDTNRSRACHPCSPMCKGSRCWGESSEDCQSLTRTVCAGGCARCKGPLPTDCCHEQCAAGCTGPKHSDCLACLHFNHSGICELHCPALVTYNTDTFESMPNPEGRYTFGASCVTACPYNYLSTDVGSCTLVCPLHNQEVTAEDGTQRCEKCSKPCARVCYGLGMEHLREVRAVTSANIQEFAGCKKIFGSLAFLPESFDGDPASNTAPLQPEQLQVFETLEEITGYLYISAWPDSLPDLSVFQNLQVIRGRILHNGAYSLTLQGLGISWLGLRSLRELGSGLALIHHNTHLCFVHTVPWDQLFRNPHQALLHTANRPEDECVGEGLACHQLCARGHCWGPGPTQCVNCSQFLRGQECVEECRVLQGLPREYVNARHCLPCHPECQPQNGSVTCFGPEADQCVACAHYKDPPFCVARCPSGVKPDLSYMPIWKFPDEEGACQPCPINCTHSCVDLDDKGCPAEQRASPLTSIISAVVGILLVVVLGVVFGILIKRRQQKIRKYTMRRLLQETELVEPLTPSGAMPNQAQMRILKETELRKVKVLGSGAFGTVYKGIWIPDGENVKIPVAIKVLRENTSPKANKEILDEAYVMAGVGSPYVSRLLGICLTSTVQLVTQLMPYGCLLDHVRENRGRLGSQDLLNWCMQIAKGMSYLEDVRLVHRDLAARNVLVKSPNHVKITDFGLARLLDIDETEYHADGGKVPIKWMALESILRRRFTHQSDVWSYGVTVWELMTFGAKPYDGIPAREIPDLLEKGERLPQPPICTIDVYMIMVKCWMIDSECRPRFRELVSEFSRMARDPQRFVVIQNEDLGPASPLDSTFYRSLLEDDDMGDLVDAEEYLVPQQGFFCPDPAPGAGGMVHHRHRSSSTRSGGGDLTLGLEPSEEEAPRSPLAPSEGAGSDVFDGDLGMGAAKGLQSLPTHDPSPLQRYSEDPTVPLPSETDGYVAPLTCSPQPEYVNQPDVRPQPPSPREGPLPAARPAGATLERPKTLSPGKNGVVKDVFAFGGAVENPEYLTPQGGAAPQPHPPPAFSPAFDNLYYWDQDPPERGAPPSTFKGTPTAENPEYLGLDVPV

Regarding `CC(=O)c1ccc2c3c(cccc13)C(=O)N(c1c(C)nn(C)c1C)C2=O`, the viability was 99% in assay [1]; 99% (inactive) in [3]; 112% (inactive) in assay [4]; 104% (inactive) in assay [5]; 104% in assay [6] (setting [15]); 104% in assay [6] (setting [16]). In addition, the Her2 level in assay [2] is 108% (inactive). The differential viability (reversal) in assay [6] (H69AR cells + 2 uM doxorubicin) was 0.09% (inactive). For the same compound, the figures for the inhibition in assay [7] and in assay [8] were 1.07% (inactive) and 1.31% (inactive), respectively.
Turning to `Cc1ccc2cc(CN(CC(C)C)C(=O)C3CCCO3)c(=O)[nH]c2c1` (stereo unspecified), the viability in assay [1] was 95%; in [3], 95% (inactive); in [4] it was 102% (inactive); in assay [5], 102% (inactive); in [6] (setting [15]), 96.8%; in assay [6] (setting [16]), 102%. Besides, in assay [2], the Her2 level was 98% (inactive). The differential viability (reversal) in assay [6] (H69AR cells + 2 uM doxorubicin) is 5.11% (inactive). Besides, the inhibition was -2.5% (inactive) in assay [7] and -4.18% (inactive) in assay [8].
In the case of `CC(C)n1c(=NC(=O)c2ccco2)c(C#N)cc2c(=O)n3ccccc3cc21`, the viability in assay [1] is 100%; in assay [3] it was 100% (inactive); in [4], 84.1% (inactive); in assay [5], 6.44% (active); in [6] (setting [15]) it was 2.43%; in assay [6] (setting [16]), 6.44%. In addition, the Her2 level in assay [2] is 106% (inactive). For the same compound, the differential viability (reversal) in assay [6] (H69AR cells + 2 uM doxorubicin) is 4.01% (inactive). The inhibition is 3.16% (inactive) in [7] and -6.61% (inactive) in [8].
As to `Cc1ccc(S(=O)(=O)CCC(=O)Nc2ccc3c(c2)OCO3)cc1`, the viability in assay [1] is 96.5%; in [3], 96.5% (inactive); in [4] it was 92.5% (inactive); in assay [5], 81.3% (inactive); in assay [6] (setting [15]) it was 92.1%; in [6] (setting [16]), 81.3%. For the same compound, the Her2 level in assay [2] is 84.5% (inactive). Further, the differential viability (reversal) in [6] (H69AR cells + 2 uM doxorubicin) was -10.8% (inactive). Also, the inhibition is 0.95% (inactive) in [7] and -2.22% (inactive) in assay [8].
Take `COc1ccccc1N(C)S(=O)(=O)c1ccc(C(=O)NC2=NCCS2)cc1`: the viability in assay [1] was 104%; in assay [3], 104% (inactive); in assay [4], 85.8% (inactive); in [5] it was 96.2% (inactive); in [6] (setting [15]), 99.5%; in assay [6] (setting [16]) it was 96.2%. Moreover, in assay [2], the Her2 level was 95% (inactive). Moreover, the differential viability (reversal) in [6] (H69AR cells + 2 uM doxorubicin) was -3.23% (inactive). Further, the figures for the inhibition in assay [7] and in [8] were 0% (inactive) and -5.4% (inactive), respectively.
As to `COCCN1CN(S(=O)(=O)c2ccccc2)c2nc3ccccc3nc21`, the viability in assay [1] was 101%; in assay [3], 101% (inactive); in [4], 109% (inactive); in assay [5] it was 98% (inactive); in assay [6] (setting [15]), 101%; in assay [6] (setting [16]), 98%. Also, the Her2 level in [2] was 93.5% (inactive). The differential viability (reversal) in assay [6] (H69AR cells + 2 uM doxorubicin) was -2.97% (inactive). In addition, the figures for the inhibition in [7] and in assay [8] were -3.95% (inactive) and 13.6% (inactive), respectively.
On to `COc1ccc(-c2nc(CS(=O)CC(=O)N3CCCC3)c(C)o2)cc1` (stereo unspecified), for which the viability was 92.5% in [1]; 92.5% (inactive) in assay [3]; 80.8% (inactive) in assay [4]; 83.9% (inactive) in assay [5]; 81.8% in [6] (setting [15]); 83.9% in [6] (setting [16]). Besides, the results for the viability in [12] and in assay [13] were 91.8% (inactive) and 90.7% (inactive), respectively. The Her2 level in [2] was 91% (inactive). For the same compound, in assay [6] (H69AR cells + 2 uM doxorubicin), the differential viability (reversal) was 2.07% (inactive). The inhibition in [7] was -2.67% (inactive); in assay [8], 3.77% (inactive); in [14] it was 2.27% (inactive). In addition, the results for the growth inhibition in [9] and in assay [10] were -4.09% (inactive) and 5.46% (inactive), respectively. Besides, the viability increase in assay [11] is -2.14% (inactive).
On to `COc1cc(C2c3c(n[nH]c3C)C(=O)N2c2ccc(C)cc2)ccc1O` (stereo unspecified), for which the viability in assay [1] was 113%; in assay [3], 113% (inactive); in assay [4], 88.9% (inactive); in [5], 101% (inactive); in assay [6] (setting [15]), 97%; in [6] (setting [16]), 101%. In addition, the Her2 level in assay [2] is 73% (inactive). Further, the differential viability (reversal) in [6] (H69AR cells + 2 uM doxorubicin) is 3.7% (inactive). Further, the inhibition in assay [7] is -3.87% (inactive); in [8], -2.3% (inactive).
On to `CCn1c(CSc2ncccn2)nnc1SCC(=O)N1c2ccccc2CC1C` (stereo unspecified), for which the viability in assay [1] is 96%; in [3] it was 96% (inactive); in assay [4], 87.5% (inactive); in assay [5], 96.3% (inactive); in assay [6] (setting [15]), 84.3%; in assay [6] (setting [16]), 96.3%. Further, the Her2 level in assay [2] was 87.5% (inactive). Besides, in assay [6] (H69AR cells + 2 uM doxorubicin), the differential viability (reversal) was 11.9% (inactive). The inhibition in assay [7] is -5.73% (inactive); in assay [8], 5.41% (inactive).
Regarding `Cc1ccc(-c2nnc(-c3ccc(Br)cc3)o2)o1`, the viability is 100% in [1]; 100% (inactive) in [3]; 99.9% (inactive) in assay [4]; 86.1% (inactive) in assay [5]; 84.5% in [6] (setting [15]); 86.1% in [6] (setting [16]). In assay [2], the Her2 level is 93.5% (inactive). Besides, in assay [6] (H69AR cells + 2 uM doxorubicin), the differential viability (reversal) is 1.58% (inactive). Moreover, the values for the inhibition in assay [7] and in [8] were -5.87% (inactive) and -1.64% (inactive), respectively.
For the compound `O=C(Nc1ccc2c(c1)OCO2)C(c1ccccc1)N1CCC2(CC1)OCCO2` (stereo unspecified), the viability in assay [1] is 96.5%; in assay [3], 96.5% (inactive); in [4] it was 82.6% (inactive); in assay [5], 96.3% (inactive); in [6] (setting [15]) it was 88.6%; in assay [6] (setting [16]) it was 96.3%. In addition, the Her2 level in [2] is 101% (inactive). Also, the differential viability (reversal) in assay [6] (H69AR cells + 2 uM doxorubicin) is 7.72% (inactive). The inhibition was -3.78% (inactive) in assay [7] and 14.9% (inactive) in assay [8].
Take `Cc1ccccc1-c1nc(CS(=O)(=O)CC(=O)N(C)C2CCCCC2)c(C)o1`: the viability in [1] is 108%; in assay [3] it was 108% (inactive); in assay [4] it was 90.9% (inactive); in assay [5], 92.7% (inactive); in assay [6] (setting [15]) it was 92.2%; in [6] (setting [16]) it was 92.7%. The Her2 level in [2] was 104% (inactive). Also, the differential viability (reversal) in assay [6] (H69AR cells + 2 uM doxorubicin) was 0.46% (inactive). Further, the values for the inhibition in assay [7] and in assay [8] were 0.27% (inactive) and -5.08% (inactive), respectively.
`CCSc1nc2ccccc2n1CCC(=O)O`: the viability in assay [1] was 99%; in assay [3], 99% (inactive); in [4] it was 101% (inactive); in assay [5] it was 109% (inactive); in assay [6] (setting [15]) it was 93.4%; in assay [6] (setting [16]), 109%. The Her2 level in assay [2] was 91.5% (inactive). Besides, in assay [6] (H69AR cells + 2 uM doxorubicin), the differential viability (reversal) was 15.9% (inactive). Also, the values for the inhibition in assay [7] and in [8] were -5.21% (inactive) and 1.11% (inactive), respectively.
As to `O=C(CSc1nc2ccccc2nc1SCC(=O)N1CCOCC1)N1CCOCC1`, the viability is 100% in assay [1]; 100% (inactive) in assay [3]; 110% (inactive) in assay [4]; 95.7% (inactive) in assay [5]; 94.5% in [6] (setting [15]); 95.7% in assay [6] (setting [16]). The Her2 level in assay [2] is 98% (inactive). In [6] (H69AR cells + 2 uM doxorubicin), the differential viability (reversal) is 1.15% (inactive). For the same compound, the inhibition in assay [7] was -1.03% (inactive); in assay [8], 0.17% (inactive).
As for `O=C(CSc1nnc(C2COc3ccccc3O2)o1)N1CCCc2ccccc21` (stereo unspecified), the viability is 85.5% in [1]; 85.5% (inactive) in assay [3]; 60.9% (inactive) in assay [4]; 92.3% (inactive) in assay [5]; 95.5% in assay [6] (setting [15]); 92.3% in assay [6] (setting [16]). Further, in assay [2], the Her2 level is 78% (inactive). In assay [6] (H69AR cells + 2 uM doxorubicin), the differential viability (reversal) was -3.22% (inactive). Also, the inhibition was -5.26% (inactive) in assay [7] and -4% (inactive) in assay [8].

(Values after PubChem BioAssay.)
